# Laboratory results as given in PMC7862700, “An all-to-all approach to the identification of sequence-specific readers for epigenetic DNA modifications on cytosine”.
# Legend:
# Assay in all cases: DAPPL (digital affinity profiling via proximity ligation, sequencing); 10 mM Tris-HCl pH 7.5, 50 mM NaCl, 1 mM DTT, 4% glycerol, room temperature, 30 min; GST-TFs on glutathione beads, 16-mer random dsDNA library, 0.1% formaldehyde crosslink after washing; high values mean tight binding
# [1] = target: T1, FEV (Homo sapiens, UniProt Q99581 1-238); details: protein: recombinant; tags: N-terminal GST; dsDNA, one strand shown
# T1 sequence: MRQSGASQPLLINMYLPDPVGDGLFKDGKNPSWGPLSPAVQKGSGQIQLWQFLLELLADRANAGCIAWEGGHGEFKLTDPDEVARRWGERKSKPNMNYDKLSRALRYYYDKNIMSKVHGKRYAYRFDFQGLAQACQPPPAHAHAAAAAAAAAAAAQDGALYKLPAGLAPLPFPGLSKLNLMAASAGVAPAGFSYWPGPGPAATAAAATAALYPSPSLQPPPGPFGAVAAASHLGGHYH
# Summary of the method: (§1)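 Binding signal is each hexamer's read frequency for a factor divided by its frequency in the tag-only sample. The factors were GST-fused human transcription factors from yeast, captured on glutathione beads, DNA-barcoded and pooled with that sample. Pools were incubated with 200 nmole of a random double-stranded 16-mer DNA library in Tris/NaCl/DTT/glycerol buffer at room temperature for 30 min, then washed, crosslinked with 0.1% formaldehyde, proximity-ligated with BsaI/T4 ligase (1 h, 37 °C), PCR-amplified and sequenced on an Illumina NextSeq500.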
# [2] = target: ETV5 (Homo sapiens, UniProt P41161 1-510); details: protein: recombinant; tags: N-terminal GST; dsDNA, one strand shown
# Chain of ETV5 (P41161 whole entry): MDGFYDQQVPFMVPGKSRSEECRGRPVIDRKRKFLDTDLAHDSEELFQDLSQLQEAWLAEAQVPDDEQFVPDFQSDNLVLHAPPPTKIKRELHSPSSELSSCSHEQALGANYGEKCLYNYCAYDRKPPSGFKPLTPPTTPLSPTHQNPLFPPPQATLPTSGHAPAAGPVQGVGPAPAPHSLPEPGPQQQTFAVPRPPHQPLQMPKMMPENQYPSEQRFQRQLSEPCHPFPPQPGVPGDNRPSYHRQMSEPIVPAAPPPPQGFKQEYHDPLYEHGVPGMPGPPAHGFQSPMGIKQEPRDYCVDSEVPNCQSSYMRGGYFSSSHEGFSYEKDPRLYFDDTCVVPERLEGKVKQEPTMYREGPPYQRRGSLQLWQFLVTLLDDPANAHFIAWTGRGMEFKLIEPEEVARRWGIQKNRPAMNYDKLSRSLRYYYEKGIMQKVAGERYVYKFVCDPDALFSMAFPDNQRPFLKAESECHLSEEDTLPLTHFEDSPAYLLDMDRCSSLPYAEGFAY
# Summary of the method: as §1
# [3] = target: HSF1 (Homo sapiens, UniProt Q00613 1-529); details: protein: recombinant; tags: N-terminal GST; chain copies: 3; dsDNA, one strand shown
# Chain of HSF1 (Q00613 whole entry): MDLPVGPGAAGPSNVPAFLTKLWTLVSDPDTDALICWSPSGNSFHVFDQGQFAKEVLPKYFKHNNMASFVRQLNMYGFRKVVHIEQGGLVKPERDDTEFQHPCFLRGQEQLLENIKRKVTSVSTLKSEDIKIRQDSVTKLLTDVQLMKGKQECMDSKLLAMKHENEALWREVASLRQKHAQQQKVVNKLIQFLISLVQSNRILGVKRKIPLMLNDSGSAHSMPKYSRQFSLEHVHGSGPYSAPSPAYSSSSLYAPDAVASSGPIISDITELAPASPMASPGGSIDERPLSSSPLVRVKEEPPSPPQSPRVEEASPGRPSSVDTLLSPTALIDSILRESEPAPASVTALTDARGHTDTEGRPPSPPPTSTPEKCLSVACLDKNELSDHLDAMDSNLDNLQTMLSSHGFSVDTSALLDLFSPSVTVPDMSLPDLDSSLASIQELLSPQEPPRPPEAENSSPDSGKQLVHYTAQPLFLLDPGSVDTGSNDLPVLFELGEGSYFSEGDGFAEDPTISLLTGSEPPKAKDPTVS
# Summary of the method: as §1
# [4] = target: T2, SPIC (Homo sapiens, UniProt Q8N5J4 1-248); details: protein: recombinant; tags: N-terminal GST; dsDNA, one strand shown
# T2 sequence: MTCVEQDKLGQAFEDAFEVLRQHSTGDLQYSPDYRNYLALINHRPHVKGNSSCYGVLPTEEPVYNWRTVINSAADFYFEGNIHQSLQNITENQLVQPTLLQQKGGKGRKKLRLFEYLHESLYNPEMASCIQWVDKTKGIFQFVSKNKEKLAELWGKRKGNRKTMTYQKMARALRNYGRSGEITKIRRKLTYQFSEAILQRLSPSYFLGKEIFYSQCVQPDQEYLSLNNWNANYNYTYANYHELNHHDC
# Summary of the method: as §1
# [5] = target: ELF4 (Homo sapiens, UniProt Q99607 1-663); details: protein: recombinant; tags: N-terminal GST; dsDNA, one strand shown
# Chain of ELF4 (Q99607 whole entry): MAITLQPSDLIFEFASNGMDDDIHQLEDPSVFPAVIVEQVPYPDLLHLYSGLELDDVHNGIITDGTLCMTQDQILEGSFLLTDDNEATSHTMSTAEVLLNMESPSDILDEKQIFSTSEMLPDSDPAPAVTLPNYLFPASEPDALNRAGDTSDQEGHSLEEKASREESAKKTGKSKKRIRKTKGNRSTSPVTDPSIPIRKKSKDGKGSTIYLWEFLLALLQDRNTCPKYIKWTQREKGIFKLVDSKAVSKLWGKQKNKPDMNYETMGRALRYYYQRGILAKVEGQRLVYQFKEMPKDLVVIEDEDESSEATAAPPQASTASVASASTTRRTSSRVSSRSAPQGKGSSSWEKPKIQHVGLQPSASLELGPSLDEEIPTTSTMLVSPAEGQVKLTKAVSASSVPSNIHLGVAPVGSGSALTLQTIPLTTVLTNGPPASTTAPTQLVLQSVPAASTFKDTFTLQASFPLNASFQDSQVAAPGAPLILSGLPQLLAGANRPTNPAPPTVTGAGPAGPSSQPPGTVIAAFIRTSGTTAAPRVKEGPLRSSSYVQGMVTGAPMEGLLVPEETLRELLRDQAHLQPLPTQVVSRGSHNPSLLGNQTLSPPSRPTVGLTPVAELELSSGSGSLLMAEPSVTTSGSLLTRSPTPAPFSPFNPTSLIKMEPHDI
# Summary of the method: as §1
# [6] = target: T3, ELK4 (Homo sapiens, UniProt P28324-2 1-405); details: protein: recombinant; tags: N-terminal GST; dsDNA, one strand shown
# T3 sequence: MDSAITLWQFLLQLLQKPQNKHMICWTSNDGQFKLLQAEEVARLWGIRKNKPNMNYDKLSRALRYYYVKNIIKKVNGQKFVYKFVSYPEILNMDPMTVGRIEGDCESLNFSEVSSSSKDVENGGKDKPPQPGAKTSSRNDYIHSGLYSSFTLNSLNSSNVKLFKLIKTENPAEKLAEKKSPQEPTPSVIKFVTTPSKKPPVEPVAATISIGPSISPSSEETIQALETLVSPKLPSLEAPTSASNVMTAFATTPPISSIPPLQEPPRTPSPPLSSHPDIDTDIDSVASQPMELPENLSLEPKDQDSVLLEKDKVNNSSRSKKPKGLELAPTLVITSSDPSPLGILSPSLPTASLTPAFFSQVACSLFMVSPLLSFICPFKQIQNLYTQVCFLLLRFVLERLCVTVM
# Summary of the method: as §1
# [7] = target: T4, ETV2 (Homo sapiens, UniProt O00321 1-342); details: protein: recombinant; tags: N-terminal GST; dsDNA, one strand shown
# T4 sequence: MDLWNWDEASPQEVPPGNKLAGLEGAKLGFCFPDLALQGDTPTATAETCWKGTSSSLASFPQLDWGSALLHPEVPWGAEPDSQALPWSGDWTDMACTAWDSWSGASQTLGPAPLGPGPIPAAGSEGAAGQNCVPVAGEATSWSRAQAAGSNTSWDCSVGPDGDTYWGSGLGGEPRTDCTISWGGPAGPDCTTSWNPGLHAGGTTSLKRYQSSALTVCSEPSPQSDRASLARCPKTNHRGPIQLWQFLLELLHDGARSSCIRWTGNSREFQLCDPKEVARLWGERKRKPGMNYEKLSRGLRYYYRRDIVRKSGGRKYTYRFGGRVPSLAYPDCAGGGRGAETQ
# Summary of the method: as §1
# [8] = target: T5, ELF3 (Homo sapiens, UniProt P78545 1-371); details: protein: recombinant; tags: N-terminal GST; dsDNA, one strand shown
# T5 sequence: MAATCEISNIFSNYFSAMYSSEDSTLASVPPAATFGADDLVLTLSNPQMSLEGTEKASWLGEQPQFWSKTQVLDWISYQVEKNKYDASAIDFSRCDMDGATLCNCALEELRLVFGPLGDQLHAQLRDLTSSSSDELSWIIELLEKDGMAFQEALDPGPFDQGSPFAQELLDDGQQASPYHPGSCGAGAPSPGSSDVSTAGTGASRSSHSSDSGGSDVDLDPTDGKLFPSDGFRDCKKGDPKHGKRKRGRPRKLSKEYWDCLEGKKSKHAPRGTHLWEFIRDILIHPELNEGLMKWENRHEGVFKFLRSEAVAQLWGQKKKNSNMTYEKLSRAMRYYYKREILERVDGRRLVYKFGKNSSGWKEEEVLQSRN
# Summary of the method: as §1
# [9] = target: CRX (Homo sapiens, UniProt O43186 1-299); details: protein: recombinant; tags: N-terminal GST; dsDNA, one strand shown
# Chain of CRX (O43186 whole entry): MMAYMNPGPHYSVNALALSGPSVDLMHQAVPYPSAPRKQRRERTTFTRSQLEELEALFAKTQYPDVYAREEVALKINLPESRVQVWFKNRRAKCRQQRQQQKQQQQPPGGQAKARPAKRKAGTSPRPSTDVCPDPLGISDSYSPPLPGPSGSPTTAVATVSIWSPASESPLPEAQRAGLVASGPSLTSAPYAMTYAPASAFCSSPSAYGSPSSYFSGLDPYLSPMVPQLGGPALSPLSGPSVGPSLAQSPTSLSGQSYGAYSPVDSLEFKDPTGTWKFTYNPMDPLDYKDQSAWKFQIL
# Summary of the method: as §1
# [10] = target: ETV1 (Homo sapiens, UniProt P50549 1-477); details: protein: recombinant; tags: N-terminal GST; dsDNA, one strand shown
# Chain of ETV1 (P50549 whole entry): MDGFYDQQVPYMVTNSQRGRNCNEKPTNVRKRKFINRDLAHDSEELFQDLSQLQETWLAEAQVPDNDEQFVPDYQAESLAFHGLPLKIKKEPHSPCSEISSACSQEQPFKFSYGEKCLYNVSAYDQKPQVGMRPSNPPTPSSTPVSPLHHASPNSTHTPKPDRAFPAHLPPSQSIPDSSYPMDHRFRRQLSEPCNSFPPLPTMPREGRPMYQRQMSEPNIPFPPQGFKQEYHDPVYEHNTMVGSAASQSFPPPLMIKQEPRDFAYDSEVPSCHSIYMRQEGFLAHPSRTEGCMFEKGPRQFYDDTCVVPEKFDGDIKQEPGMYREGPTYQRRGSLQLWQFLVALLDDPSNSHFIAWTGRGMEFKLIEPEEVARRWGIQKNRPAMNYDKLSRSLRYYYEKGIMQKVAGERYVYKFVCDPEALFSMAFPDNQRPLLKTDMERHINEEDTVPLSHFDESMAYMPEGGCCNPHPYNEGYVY
# Summary of the method: as §1
# [11] = target: T6, ERF (Homo sapiens, UniProt P50548 1-548); details: protein: recombinant; tags: N-terminal GST; dsDNA, one strand shown
# T6 sequence: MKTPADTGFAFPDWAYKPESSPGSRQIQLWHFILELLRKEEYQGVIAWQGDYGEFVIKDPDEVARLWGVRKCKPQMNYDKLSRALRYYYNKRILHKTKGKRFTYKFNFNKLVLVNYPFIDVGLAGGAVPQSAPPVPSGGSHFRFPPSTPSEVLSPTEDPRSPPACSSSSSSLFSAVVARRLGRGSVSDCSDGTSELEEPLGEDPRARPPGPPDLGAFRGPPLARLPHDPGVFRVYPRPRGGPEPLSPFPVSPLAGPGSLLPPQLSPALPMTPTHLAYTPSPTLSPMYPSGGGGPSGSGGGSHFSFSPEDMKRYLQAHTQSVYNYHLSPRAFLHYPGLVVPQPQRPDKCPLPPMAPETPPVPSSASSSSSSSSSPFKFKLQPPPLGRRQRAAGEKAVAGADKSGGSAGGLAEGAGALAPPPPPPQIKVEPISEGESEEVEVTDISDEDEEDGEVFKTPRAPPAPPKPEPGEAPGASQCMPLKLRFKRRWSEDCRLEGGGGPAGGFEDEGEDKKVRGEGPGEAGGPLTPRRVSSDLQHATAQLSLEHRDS
# Summary of the method: as §1
# [12] = target: T7, ETV3L (Homo sapiens, UniProt Q6ZN32 1-361); details: protein: recombinant; tags: N-terminal GST; dsDNA, one strand shown
# T7 sequence: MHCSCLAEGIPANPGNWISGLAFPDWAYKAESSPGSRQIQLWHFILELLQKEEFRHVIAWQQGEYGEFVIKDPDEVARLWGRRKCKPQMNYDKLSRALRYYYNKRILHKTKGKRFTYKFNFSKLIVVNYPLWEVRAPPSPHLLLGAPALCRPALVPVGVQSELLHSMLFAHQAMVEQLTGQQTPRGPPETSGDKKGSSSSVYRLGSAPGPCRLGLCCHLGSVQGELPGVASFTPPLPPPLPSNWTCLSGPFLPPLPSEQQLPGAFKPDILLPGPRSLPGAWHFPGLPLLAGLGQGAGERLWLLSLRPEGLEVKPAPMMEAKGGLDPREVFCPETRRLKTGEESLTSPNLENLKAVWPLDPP
# Summary of the method: as §1
# [13] = target: T8, ETS2 (Homo sapiens, UniProt P15036 1-469); details: protein: recombinant; tags: N-terminal GST; dsDNA, one strand shown
# T8 sequence: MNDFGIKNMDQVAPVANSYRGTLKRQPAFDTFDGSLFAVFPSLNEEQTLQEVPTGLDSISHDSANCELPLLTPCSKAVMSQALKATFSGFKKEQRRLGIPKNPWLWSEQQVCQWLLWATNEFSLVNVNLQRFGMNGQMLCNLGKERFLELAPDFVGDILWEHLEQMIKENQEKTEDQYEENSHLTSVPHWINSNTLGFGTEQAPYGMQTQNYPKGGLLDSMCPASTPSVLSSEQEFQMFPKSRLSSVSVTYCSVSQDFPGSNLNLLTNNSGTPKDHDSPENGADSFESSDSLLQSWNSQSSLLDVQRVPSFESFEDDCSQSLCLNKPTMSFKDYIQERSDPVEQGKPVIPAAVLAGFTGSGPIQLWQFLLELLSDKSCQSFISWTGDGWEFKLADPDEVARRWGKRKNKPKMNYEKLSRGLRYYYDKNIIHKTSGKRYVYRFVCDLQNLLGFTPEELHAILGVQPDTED
# Summary of the method: as §1
# [14] = target: T9, SPDEF (Homo sapiens, UniProt O95238 1-335); details: protein: recombinant; tags: N-terminal GST; dsDNA, one strand shown
# T9 sequence: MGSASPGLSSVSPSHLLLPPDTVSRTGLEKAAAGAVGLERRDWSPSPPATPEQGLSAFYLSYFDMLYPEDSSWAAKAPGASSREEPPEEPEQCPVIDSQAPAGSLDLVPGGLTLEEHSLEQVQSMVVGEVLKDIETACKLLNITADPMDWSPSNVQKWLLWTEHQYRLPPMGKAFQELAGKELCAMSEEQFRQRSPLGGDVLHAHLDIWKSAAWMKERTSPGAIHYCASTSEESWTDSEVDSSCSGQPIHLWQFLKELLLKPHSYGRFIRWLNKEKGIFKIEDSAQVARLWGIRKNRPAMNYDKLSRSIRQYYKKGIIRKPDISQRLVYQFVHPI
# Summary of the method: as §1
# [15] = target: T10, ETV7 (Homo sapiens, UniProt Q9Y603 1-341); details: protein: recombinant; tags: N-terminal GST; dsDNA, one strand shown
# T10 sequence: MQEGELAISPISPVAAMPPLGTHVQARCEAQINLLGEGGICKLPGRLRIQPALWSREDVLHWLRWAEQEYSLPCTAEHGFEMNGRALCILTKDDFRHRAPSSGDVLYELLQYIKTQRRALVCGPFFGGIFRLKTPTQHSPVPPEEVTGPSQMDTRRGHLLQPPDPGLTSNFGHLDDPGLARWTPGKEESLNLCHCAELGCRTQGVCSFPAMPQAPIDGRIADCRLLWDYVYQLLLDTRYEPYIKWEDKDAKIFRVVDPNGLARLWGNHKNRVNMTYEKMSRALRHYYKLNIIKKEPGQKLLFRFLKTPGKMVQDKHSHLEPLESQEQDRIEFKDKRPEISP
# Summary of the method: as §1
# [16] = target: T11, ELF5 (Homo sapiens, UniProt Q9UKW6-2 1-255); details: protein: recombinant; tags: N-terminal GST; dsDNA, one strand shown
# T11 sequence: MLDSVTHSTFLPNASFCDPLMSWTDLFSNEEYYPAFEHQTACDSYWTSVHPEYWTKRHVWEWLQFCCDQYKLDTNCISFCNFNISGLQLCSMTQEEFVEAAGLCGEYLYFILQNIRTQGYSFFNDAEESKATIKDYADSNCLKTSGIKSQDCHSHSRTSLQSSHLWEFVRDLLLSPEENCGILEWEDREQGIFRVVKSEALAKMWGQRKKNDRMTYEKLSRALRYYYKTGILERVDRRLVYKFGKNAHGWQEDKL
# Summary of the method: as §1
# [17] = target: T12, ETV3 (Homo sapiens, UniProt P41162-2 1-143); details: protein: recombinant; tags: N-terminal GST; dsDNA, one strand shown
# T12 sequence: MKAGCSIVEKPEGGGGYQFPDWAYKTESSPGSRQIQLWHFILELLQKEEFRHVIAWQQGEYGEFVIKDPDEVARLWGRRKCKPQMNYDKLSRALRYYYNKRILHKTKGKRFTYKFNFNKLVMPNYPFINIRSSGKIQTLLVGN
# Summary of the method: as §1
# [18] = target: ETV6 (Homo sapiens, UniProt P41212 1-452); details: protein: recombinant; tags: N-terminal GST; dsDNA, one strand shown
# Chain of ETV6 (P41212 whole entry): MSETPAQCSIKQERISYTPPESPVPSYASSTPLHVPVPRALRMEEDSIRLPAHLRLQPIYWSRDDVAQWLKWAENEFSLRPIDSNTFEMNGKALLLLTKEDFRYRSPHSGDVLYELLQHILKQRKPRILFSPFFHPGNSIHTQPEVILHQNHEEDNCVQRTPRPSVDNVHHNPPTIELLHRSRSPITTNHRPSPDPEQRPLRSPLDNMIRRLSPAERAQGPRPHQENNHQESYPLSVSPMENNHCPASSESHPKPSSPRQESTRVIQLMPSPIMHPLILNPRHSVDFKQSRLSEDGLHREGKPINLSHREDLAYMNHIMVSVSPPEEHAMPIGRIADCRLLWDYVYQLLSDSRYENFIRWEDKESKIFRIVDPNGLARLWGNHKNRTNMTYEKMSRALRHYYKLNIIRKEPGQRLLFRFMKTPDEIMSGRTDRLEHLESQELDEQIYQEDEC
# Summary of the method: as §1
sequence,measurement,setting,value
TCGCCC,binding signal,[1],"1.3 fold enrichment (6-mer frequency, TF over GST control)"
same,binding signal,[2],"1.24 fold enrichment (6-mer frequency, TF over GST control)"
same,binding signal,[3],"1.09 fold enrichment (6-mer frequency, TF over GST control)"
same,binding signal,[4],"1.49 fold enrichment (6-mer frequency, TF over GST control)"
same,binding signal,[5],"1.23 fold enrichment (6-mer frequency, TF over GST control)"
same,binding signal,[6],"1.19 fold enrichment (6-mer frequency, TF over GST control)"
same,binding signal,[7],"1.19 fold enrichment (6-mer frequency, TF over GST control)"
same,binding signal,[8],"1.22 fold enrichment (6-mer frequency, TF over GST control)"
same,binding signal,[9],"1.07 fold enrichment (6-mer frequency, TF over GST control)"
same,binding signal,[10],"1.26 fold enrichment (6-mer frequency, TF over GST control)"
same,binding signal,[11],"1.32 fold enrichment (6-mer frequency, TF over GST control)"
same,binding signal,[12],"1.34 fold enrichment (6-mer frequency, TF over GST control)"
same,binding signal,[13],"1.23 fold enrichment (6-mer frequency, TF over GST control)"
same,binding signal,[14],"1.25 fold enrichment (6-mer frequency, TF over GST control)"
same,binding signal,[15],"1.27 fold enrichment (6-mer frequency, TF over GST control)"
same,binding signal,[16],"1.14 fold enrichment (6-mer frequency, TF over GST control)"
same,binding signal,[17],"1.21 fold enrichment (6-mer frequency, TF over GST control)"
same,binding signal,[18],"1.23 fold enrichment (6-mer frequency, TF over GST control)"
